The source made the active and inactive calls. How the source made its calls: active means hit-call score of the fitted dose curve at least 0.9, where 1 is the maximum; inactive means score below 0.9.
Columns and labels:
[1] = ATG_CRE_CIS: Attagene CIS-FACTORIAL HepG2 Assay for human cAMP Responsive Element (CRE) binding protein 3 (AID 2282926); settings: HepG2 CRE cis-reporter, Attagene multiplexed mRNA; actives raise or lower the signal
In short: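 Endogenous CRE-binding activity in HepG2 is reported through a cis-regulated transfected reporter. Following a day of exposure, mRNA levels are determined by reverse transcription PCR and fluorescent fragment analysis; fits run in both directions versus DMSO.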

[2] = target: CCAAT/enhancer-binding protein beta (Homo sapiens) (UniProt P17676); test: ATG_C_EBP_CIS: Attagene CIS-FACTORIAL HepG2 Assay for human CCAAT/Enhancer Binding Protein (C/EBP) beta (AID 2282927); settings: HepG2 Attagene cis-factorial transcription factor reporter; actives raise or lower the signal
Sequence of CCAAT/enhancer-binding protein beta (Homo sapiens) (P17676 whole entry, looked up): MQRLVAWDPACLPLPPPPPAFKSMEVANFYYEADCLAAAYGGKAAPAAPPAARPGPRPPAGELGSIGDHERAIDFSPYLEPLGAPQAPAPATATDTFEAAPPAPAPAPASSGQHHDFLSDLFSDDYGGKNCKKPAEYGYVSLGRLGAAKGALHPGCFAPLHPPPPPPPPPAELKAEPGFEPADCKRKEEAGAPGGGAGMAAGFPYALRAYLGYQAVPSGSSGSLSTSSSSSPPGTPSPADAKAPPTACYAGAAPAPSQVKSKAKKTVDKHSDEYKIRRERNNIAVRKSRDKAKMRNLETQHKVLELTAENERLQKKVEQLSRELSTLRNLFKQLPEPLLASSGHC
In short: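 Transiently transfected HepG2 (MRTU library, endogenous TF-driven promoters); 24 h dosing; total RNA → oligo(dT) RT → PCR → 6-FAM primer extension → HpaI digest → CE; fit bidirectionally vs DMSO.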

[3] = ATG_CMV_CIS: Attagene CIS-FACTORIAL HepG2 Assay for human CMV (Internal Marker) (AID 2282928); settings: HepG2 CMV promoter reporter, transcription factor profiling; actives raise or lower the signal;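 further: endpoint acts as a background internal control marker rather than a target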
In short: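 Endogenous transcription factor activity read in HepG2 via transfected cis-promoter reporter units. After 24 h dosing, reporter mRNA measured by RT-PCR/capillary electrophoresis; gain or loss of signal fit relative to DMSO.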

[4] = ATG_DR4_LXR_CIS: Attagene CIS-FACTORIAL HepG2 Assay for human Liver X Receptor (LXR), DR4 submotif (AID 2282929); settings: HepG2 Attagene DR4 cis-reporter, mRNA transcription; actives raise or lower the signal
In short: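 HepG2, transient MRTU transfection, cis-element (DR4) promoter; 24 h compound exposure; total RNA → oligo(dT) RT → PCR → 6-FAM primer extension → HpaI cut → CE. Gain/loss vs DMSO, bidirectional fit.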

[5] = target: Aryl hydrocarbon receptor (Homo sapiens) (UniProt P35869); test: ATG_Ahr_CIS: Attagene CIS-FACTORIAL HepG2 Assay for human Aryl Hydrocarbon Receptor (Ahr) (AID 2282930); settings: HepG2 AhR cis-factorial reporter transcription; actives raise or lower the signal
Sequence of Aryl hydrocarbon receptor (Homo sapiens) (P35869 whole entry, looked up): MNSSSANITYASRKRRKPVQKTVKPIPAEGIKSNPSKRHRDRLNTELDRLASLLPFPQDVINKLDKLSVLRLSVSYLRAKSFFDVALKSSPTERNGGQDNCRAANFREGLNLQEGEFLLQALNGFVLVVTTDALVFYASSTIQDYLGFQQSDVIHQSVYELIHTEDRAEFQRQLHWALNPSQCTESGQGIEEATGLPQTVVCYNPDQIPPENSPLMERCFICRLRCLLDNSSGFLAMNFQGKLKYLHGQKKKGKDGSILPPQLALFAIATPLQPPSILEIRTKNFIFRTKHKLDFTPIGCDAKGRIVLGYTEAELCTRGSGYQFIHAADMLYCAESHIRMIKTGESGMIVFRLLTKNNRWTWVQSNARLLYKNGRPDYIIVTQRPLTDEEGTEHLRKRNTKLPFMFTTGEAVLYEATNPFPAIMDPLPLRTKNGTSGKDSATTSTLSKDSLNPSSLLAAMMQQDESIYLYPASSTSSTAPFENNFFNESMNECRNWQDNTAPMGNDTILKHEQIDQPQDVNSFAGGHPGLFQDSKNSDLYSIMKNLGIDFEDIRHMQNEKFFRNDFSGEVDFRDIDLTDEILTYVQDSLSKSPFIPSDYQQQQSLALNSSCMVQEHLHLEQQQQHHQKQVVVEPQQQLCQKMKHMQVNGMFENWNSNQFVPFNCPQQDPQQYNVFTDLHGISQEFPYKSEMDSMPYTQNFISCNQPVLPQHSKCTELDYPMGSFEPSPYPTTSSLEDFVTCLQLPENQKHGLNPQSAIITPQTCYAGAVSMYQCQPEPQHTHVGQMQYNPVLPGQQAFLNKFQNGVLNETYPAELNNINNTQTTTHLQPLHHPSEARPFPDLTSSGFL
In short: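 Read-out: reporter mRNA quantified by RT-PCR with fluorescent primer extension and capillary electrophoresis. Human HepG2 liver cells carried transfected cis-promoter reporter units and were exposed to chemical for 24 h; gain or loss fitted relative to DMSO.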

[6] = ATG_AP_1_CIS: Attagene CIS-FACTORIAL HepG2 Assay for human Activator Protein 1 (AP-1) (AID 2282931); settings: HepG2 Attagene cis-factorial AP-1 reporter mRNA; actives raise or lower the signal
In short: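 Transient MRTU transfection of HepG2 → 24 h chemical treatment → RNA isolation, RT-PCR, 6-FAM labelling, HpaI digest → capillary electrophoresis. Fit: bidirectional, DMSO negative control.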

[7] = ATG_AP_2_CIS: Attagene CIS-FACTORIAL HepG2 Assay for human Activator Protein 2 (AP-2) (AID 2282932); settings: HepG2 AP-2 cis-reporter, Attagene transcription factor profiling; actives raise or lower the signal
In short: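 Multiplexed mRNA reporter assay in HepG2: cis-regulated units report endogenous factor activity after 24 h treatment. Fluorescence from capillary electrophoresis of RT-PCR products gives the signal, with DMSO as baseline.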

[8] = ATG_BRE_CIS: Attagene CIS-FACTORIAL HepG2 Assay for human Bone Morphogenetic Protein (BMP) Response Element (BRE) (AID 2282933); settings: HepG2 BMP response element reporter, Attagene transcription factor profiling; actives raise or lower the signal
In short: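 HepG2 cells transiently transfected with multiplexed cis-element reporter units were dosed with chemical for 24 h. Reporter mRNA was measured by RT-PCR with fluorescent labelling, HpaI digestion and capillary electrophoresis; bidirectional fitting relative to DMSO.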

[9] = target: Retinoic acid receptor alpha (Homo sapiens) (UniProt P10276); test: ATG_DR5_RAR_CIS: Attagene CIS-FACTORIAL HepG2 Assay for human Retinoic Acid Receptor Alpha (RARE), DR5 submotif (AID 2282934); settings: HepG2 Attagene cis-factorial RARE DR5 reporter, mRNA; actives raise or lower the signal
Sequence of Retinoic acid receptor alpha (Homo sapiens) (P10276 whole entry, looked up): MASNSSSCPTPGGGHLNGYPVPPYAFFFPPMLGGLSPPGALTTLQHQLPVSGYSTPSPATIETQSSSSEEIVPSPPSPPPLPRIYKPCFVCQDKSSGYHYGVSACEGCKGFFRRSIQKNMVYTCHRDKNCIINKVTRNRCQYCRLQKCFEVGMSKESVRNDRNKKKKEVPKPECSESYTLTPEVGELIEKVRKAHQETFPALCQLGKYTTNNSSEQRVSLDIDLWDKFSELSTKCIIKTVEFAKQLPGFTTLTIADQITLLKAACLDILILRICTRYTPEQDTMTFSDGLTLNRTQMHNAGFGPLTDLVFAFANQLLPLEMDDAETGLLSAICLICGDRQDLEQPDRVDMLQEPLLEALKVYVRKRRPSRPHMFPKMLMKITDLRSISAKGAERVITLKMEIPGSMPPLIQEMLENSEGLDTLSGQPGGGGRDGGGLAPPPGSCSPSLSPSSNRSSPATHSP
In short: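 Read-out: DR5-driven reporter transcript measured by RT-PCR, 6-FAM primer extension, HpaI digest and capillary electrophoresis. Human HepG2 liver cells carry transiently transfected cis-element reporter constructs; dosing lasts 24 h. Gain or loss of signal fitted against DMSO baseline.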

[10] = target: Transcription factor E2F1 (Homo sapiens) (UniProt Q01094); test: ATG_E2F_CIS: Attagene CIS-FACTORIAL HepG2 Assay for human E2F Transcription Factor 1 (AID 2282935); settings: HepG2 Attagene cis-reporter, E2F reporter RNA transcripts; actives raise or lower the signal
Sequence of Transcription factor E2F1 (Homo sapiens) (Q01094 whole entry, looked up): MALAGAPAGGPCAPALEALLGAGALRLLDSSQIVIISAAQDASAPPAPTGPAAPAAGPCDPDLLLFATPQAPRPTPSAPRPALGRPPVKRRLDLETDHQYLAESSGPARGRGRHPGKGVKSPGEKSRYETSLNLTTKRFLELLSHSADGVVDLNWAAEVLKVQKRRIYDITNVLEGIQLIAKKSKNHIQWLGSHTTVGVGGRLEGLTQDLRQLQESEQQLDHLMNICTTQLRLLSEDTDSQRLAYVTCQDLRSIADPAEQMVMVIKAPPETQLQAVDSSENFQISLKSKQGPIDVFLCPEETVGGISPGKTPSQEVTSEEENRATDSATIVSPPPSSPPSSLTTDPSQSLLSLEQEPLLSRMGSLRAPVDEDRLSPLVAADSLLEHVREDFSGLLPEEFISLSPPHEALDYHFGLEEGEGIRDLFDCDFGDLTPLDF
In short: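 Measures reporter transcript levels via RT-PCR with capillary electrophoresis detection in HepG2 cells harboring cis-regulated reporter units; 24 h post-dose; bidirectional curve fitting with DMSO as baseline.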

[11] = ATG_E_Box_CIS: Attagene CIS-FACTORIAL HepG2 Assay for human Enhancer Box (E-box) (AID 2282936); settings: HepG2 E-box cis-reporter transcription, actives raise or lower the signal
In short: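 First, HepG2 cells receive multiple cis-regulated reporter constructs by transient transfection. Next, chemicals are applied for 24 h. Finally, reporter mRNA is quantified via RT-PCR and capillary electrophoresis, with DMSO as baseline.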

[12] = ATG_EGR_CIS: Attagene CIS-FACTORIAL HepG2 Assay for human Early Growth Response 1 (EGR1) (AID 2282938); settings: HepG2 Attagene CIS-FACTORIAL EGR reporter mRNA; actives raise or lower the signal
In short: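 Transient transfection of human HepG2 with multiple cis-regulated reporter units, chemical exposure 24 h, total RNA isolated. Reverse transcription, PCR, fluorescent labelling and capillary electrophoresis quantify reporter transcripts; activity fitted bidirectionally against DMSO.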

[13] = ATG_M_19_CIS: Attagene CIS-FACTORIAL HepG2 Assay for M19 Transcription Factor (Internal Marker) (AID 2282939); settings: HepG2 Attagene CIS-FACTORIAL M19 internal marker reporter; actives raise or lower the signal
In short: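 HepG2 cells transiently transfected with cis-regulated multiple reporter transcription units were dosed for 24 h; reporter mRNA was quantified by RT-PCR, 6-FAM primer-extension labelling, HpaI digestion and capillary electrophoresis, with bidirectional fitting against DMSO baseline.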

[14] = ATG_Ets_CIS: Attagene CIS-FACTORIAL HepG2 Assay for human Erythroblast Transformation Specific (ETS) (AID 2282941); settings: HepG2 ETS cis-reporter transcription, actives raise or lower the signal
In short: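 Steps: transfect HepG2 with multiple reporter units; treat compound 24 h; isolate RNA, DNase-treat, reverse-transcribe; PCR-amplify, label with 6-FAM, digest with HpaI; separate by capillary electrophoresis. Activity fitted both directions versus DMSO.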

[15] = target: Hepatocyte nuclear factor 3-beta (Homo sapiens) (UniProt Q9Y261); test: ATG_FoxA2_CIS: Attagene CIS-FACTORIAL HepG2 Assay for human Forkhead box A2 (FOXA2) (AID 2282942); settings: HepG2 cis-reporter transcription factor activity, 24 h; actives raise or lower the signal
Sequence of Hepatocyte nuclear factor 3-beta (Homo sapiens) (Q9Y261 whole entry, looked up): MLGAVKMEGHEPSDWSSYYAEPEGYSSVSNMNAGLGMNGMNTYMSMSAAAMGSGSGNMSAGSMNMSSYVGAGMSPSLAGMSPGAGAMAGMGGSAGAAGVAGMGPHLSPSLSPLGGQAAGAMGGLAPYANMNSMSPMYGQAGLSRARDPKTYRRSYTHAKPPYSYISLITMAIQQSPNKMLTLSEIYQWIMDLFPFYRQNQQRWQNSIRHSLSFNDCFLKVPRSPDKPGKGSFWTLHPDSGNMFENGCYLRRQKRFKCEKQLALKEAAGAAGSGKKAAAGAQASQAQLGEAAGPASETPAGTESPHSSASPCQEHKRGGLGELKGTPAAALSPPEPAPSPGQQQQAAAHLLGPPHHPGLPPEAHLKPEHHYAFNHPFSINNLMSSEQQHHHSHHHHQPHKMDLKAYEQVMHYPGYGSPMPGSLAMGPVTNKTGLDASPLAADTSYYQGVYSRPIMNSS
In short: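 Transient MRTU transfection of HepG2 liver cells; 24 h treatment; total RNA → oligo(dT) RT → PCR → FAM primer extension → HpaI cut → CE. Bidirectional fit vs DMSO.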

[16] = ATG_FoxO_CIS: Attagene CIS-FACTORIAL HepG2 Assay for human Forkhead box O (FoxO) (AID 2282943); settings: HepG2 Attagene cis-reporter, FoxO element, mRNA; actives raise or lower the signal
In short: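 Read-out: fluorescence of 6-FAM-labelled reporter cDNA fragments resolved by capillary electrophoresis. Transiently transfected HepG2 cells were dosed for 24 h; activity fitted in both directions relative to DMSO controls.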

[17] = ATG_GATA_CIS: Attagene CIS-FACTORIAL HepG2 Assay for human GATA Binding Protein (AID 2282944); settings: HepG2 GATA cis-element reporter, Attagene multiplex mRNA; actives raise or lower the signal
In short: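 HepG2 cells transiently transfected with multiplexed cis-element reporter units reflecting endogenous transcription factor activity; reporter mRNA measured after 24 h dosing by RT-PCR, 6-FAM labeling, HpaI digestion and capillary electrophoresis. Bidirectional fitting versus DMSO baseline.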

[18] = ATG_GLI_CIS: Attagene CIS-FACTORIAL HepG2 Assay for human Zinc Finger Protein GLI1 (AID 2282945); settings: HepG2, Attagene cis-factorial reporter mRNA, GLI element; actives raise or lower the signal
In short: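 Transiently transfected HepG2 cells report endogenous transcription factor activity via cis-element-driven reporter units. After 24 h compound exposure, reporter mRNA was measured by RT-PCR with capillary electrophoresis; bidirectional fitting against DMSO baseline.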

[19] = ATG_ERE_CIS: Attagene CIS-FACTORIAL HepG2 Assay for Estrogen Response Element (ERE) (AID 2282940); settings: HepG2 ERE cis-reporter, Attagene RNA transcript; actives raise or lower the signal
In short: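 HepG2 cells transiently transfected with cis-promoter-driven multiplexed reporter transcription units report endogenous TF activity. After 24 h compound exposure, reporter mRNA is quantified by RT-PCR with capillary electrophoresis fluorescence; bidirectional fitting versus DMSO baseline.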

[20] = ATG_M_61_CIS: Attagene CIS-FACTORIAL HepG2 Assay for M61 Transcription Factor (Internal Marker) (AID 2282937); settings: HepG2 Attagene CIS-FACTORIAL M61 internal marker reporter; actives raise or lower the signal
In short: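 Human liver HepG2, transient MRTU transfection (cis promoter elements), 24 h compound. Total RNA → oligo(dT) RT → PCR → FAM label → HpaI → CE. Internal background marker; bidirectional fitting, DMSO = baseline.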

Measured: AC50

CC(=O)C(C)O (configuration not stated)
not listed: [19] | [20]
inactive: all other assays above

CCN(CCN)c1cccc(C)c1
active: [5] 50 µM
not listed: [20]
inactive: all other assays above

CC1(C)COCN1
not listed: [12] | [19]
inactive: all other assays above

CC(C)CCOC(=O)c1ccccc1
not listed: [12] | [16] | [19]
inactive: all other assays above
